Measurements reported in PubChem BioAssay AID2320 (National Center for Advancing Translational Sciences (NCATS), 2010).
Results filed as inconclusive are left out. Entries that show only a call come without a potency. Calls of active or inactive are those of the source. The call rests on the fitted dose curve.
Potency means the concentration at half of the fitted maximal effect.

Test: A qHTS for Small Molecule Inhibitors of Shiga Toxin (Confirmatory); further: nearly all actives have a fitted effect of over 75% in size
Settings: Cell-based Shiga toxin protection reporter assay; series mostly up to 38.3 µM
In the case of `CC1Cc2ccccc2N1Cc1cc(=O)n2ccsc2n1` (stereo not drawn), the Potency was “inactive”.
For `CC[N+](CC)(CCO)CCCN1C(=O)C2CC=C(Cl)CC2C1=O` (stereo not drawn), the Potency was “inactive”.
For `CC(=O)c1cccc(NC(=O)c2ccc(NC(=O)CCS(=O)(=O)c3cccs3)cc2)c1`, the Potency was “inactive”.
In the case of `Cc1nn(-c2ccc(Cl)cc2)c(N)c1C(O)(CSc1nccn1C)C(F)(F)F` (stereo not drawn), the Potency was “inactive”.
In the case of `Nc1cc(N)nc(SCC(=O)Nc2ccc(Br)cc2Cl)n1`, the Potency was 11.3 µM (active).
With `CCn1cc(C(=O)NCc2ccccc2Cl)cn1` the Potency was “inactive”.
For `Cc1oncc1-c1csc(-c2ccccc2Cl)n1`, the Potency was 7.98 µM (active).
With `CCCNC(=O)c1ccc2snnc2c1` the Potency was “inactive”.
With `CCc1ccccc1NC(=O)Cn1nnc(-c2cccs2)n1` the Potency was “inactive”.
In the case of `O=C(/C=C/c1cn(CC(O)CN2CCCCC2)c2ccccc12)c1cccs1` (stereo not drawn), the Potency was “inactive”.
For `COc1ccc(OCc2cccc(C(=O)O)c2)cc1`, the Potency was 0.0356 µM (active).
For `O=C(CN1CCN(c2ncc(C(F)(F)F)cc2Cl)CC1)NC(=O)NCc1ccccc1`, the Potency was “inactive”.
In the case of `CN(C)S(=O)(=O)c1ccc(C(=O)Nc2ccc(CN3CCCC3)cc2)cc1`, the Potency was 0.0283 µM (active).
With `CCOC(=O)C1=C(C)NC(=O)NC1c1ccc(OCC(=O)Nc2ccccc2)c(OC)c1` (stereo not drawn) the Potency was “inactive”.
With `Cc1noc(/C=C/c2ccco2)c1S(=O)(=O)N1CCC(C(=O)N(C)Cc2ccccc2)CC1` the Potency was 22.5 µM (active).
In the case of `COc1ccccc1CNC(=O)c1csc2c1CCCC2`, the Potency was 10 µM (active).
For `Cc1ccc2c(c1)N(CC(=O)N1CCCC1)C(=O)CO2`, the Potency was “inactive”.
For `O=C(Nc1ccc(Cl)cc1)C1CCN(C(=O)c2cccs2)CC1`, the Potency was “inactive”.
